The panel holds about 83,000 compounds, 20% with a hit somewhere; the sample as a whole holds those more often.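 For each line, cells grew in 96-well plates with the test compound present at a single concentration for 48 hours.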 A number with no mark means an inactive call. Calls of active or inactive are those of the source. Rule for the calls: active = growth percent below 10; inactive = the rest.

What all share (assay): NCI-60 one-dose screen, 48 h (100 = growth as untreated, 0 = no growth, -100 = all killed)
Common to all, as to details: 10 µM unless noted

The subject of assay [1] is T-47D breast.
Assay [2] has as its system BT-549 breast.
The subject of assay [3] is MDA-MB-435 melanoma.
Assay [4] has as its system SW-620 colon.
Assay [5] relates to MCF7 breast.
Assay [6] deals with HCT-116 colon.
Assay [7] deals with KM12 colon.
Assay [8] has as its system HCC-2998 colon.

Take `CC1OC(O[C@@H]2[C@H](O)C(CO)OC(O[C@H]3COC(O[C@H]4CC[C@]5(C)[C@H]6CC[C@]78OC[C@@]9(CC[C@](C)(C=O)C[C@H]97)C(=O)C[C@@]8(C)[C@]6(C)CC[C@H]5C4(C)C)[C@@H](O)[C@@H]3O)[C@H]2OC2OC[C@@H](O)[C@@H](O)[C@@H]2O)[C@@H](O)[C@@H](O)[C@H]1O` (stereo partly drawn): the growth in assay [1] is 81.3%; in assay [2], 104%; in assay [3] it was 105%; in assay [4] it was 104%; in assay [5], 87.7%; in assay [6], 89.1%. In addition, in assay [7], the growth was 97%.

In the case of `N/C(=N\OC(=O)CSc1nc2ccccc2s1)c1ccc(Cl)cc1`, the growth is 96.6% in assay [1]; 107% in assay [2]; 101% in assay [3]; 98% in assay [4]; 97.4% in assay [5]; 105% in assay [6]. Besides, the growth in assay [7] was 101%.

As to `CCCCCCNC(=O)Oc1ccc(/C(=C(/C)c2ccc(Cl)cc2)c2ccc(OCCN3CCCC3)cc2)cc1`, the growth was 41% in assay [1]; 71.6% in assay [2]; 51.6% in assay [3]; -30.7% (active) in assay [4]; -41.8% (active) in assay [5]; -43.9% (active) in assay [6]. The growth in assay [7] was 29.7%.

Regarding `NC(=O)c1c(NC(=O)c2cccc(C(F)(F)F)c2F)sc2c1CCC(=O)C2`, the growth is 11.8% in assay [1]; 11.4% in assay [2]; 12.3% in assay [3]; 2.94% (active) in assay [4]; 6.11% (active) in assay [5]; 7.49% (active) in assay [6]. The growth in assay [7] was 7.39% (active).

Regarding `Brc1cccc(/C=N/Nc2nc(N/N=C/c3cccc(Br)c3)nc(N3CCOCC3)n2)c1`, the growth in assay [1] is 56.4%; in assay [2], 52.7%; in assay [3] it was 33.4%; in assay [4], 24.7%; in assay [5], 22.1%; in assay [6] it was 21.2%. For the same compound, the growth is 31.5% in assay [8] and 30.3% in assay [7].

`C=C(C)[C@@H]1CC[C@]2(COS(C)(=O)=O)CC[C@]3(C)[C@H](CC[C@@H]4[C@@]5(C)CCCNC(C)(C)[C@@H]5CC[C@]43C)[C@@H]12`: the growth was 77.5% in assay [1]; 93.9% in assay [2]; 44.9% in assay [3]; 4.87% (active) in assay [4]; 3.49% (active) in assay [5]; 15.6% in assay [6]. For the same compound, in assay [7], the growth was 26.2%.

`CC1(C)CC[C@]2(C(=O)O)CC[C@]3(C)C(=CCC4[C@@]5(C)C[C@@H](O)[C@@H]6OC(c7cccc([N+](=O)[O-])c7)OC[C@@]6(C)C5CC[C@]43C)C2C1` (stereo partly drawn): the growth in assay [1] is 93.1%; in assay [2] it was 77.3%; in assay [3], 85.5%; in assay [4], 73.7%; in assay [5], 74.4%; in assay [6], 49.5%. In assay [7], the growth was 46.1%.

Consider `Cc1ccc(NC(=O)c2ccc(CN3CCN(C)CC3)c(C(F)(F)F)c2)cc1Oc1ccc(-c2[nH]nc3ncnc(N)c23)cc1`, for which the growth in assay [1] was 101%; in assay [2] it was 105%; in assay [3], 71.5%; in assay [4] it was 24.3%; in assay [5], 54%; in assay [6], 8.72% (active). In addition, the growth in assay [7] is 17.7%.

With `C=CCn1c(SCC(=O)Nc2cccc(C(=O)/C=C/c3cccc([N+](=O)[O-])c3)c2)nc2ccccc2c1=O`, the growth was 79.1% in assay [1]; 111% in assay [2]; 98.4% in assay [3]; 62% in assay [4]; 33.2% in assay [5]; 8.94% (active) in assay [6]. Besides, the growth in assay [7] is 104%.

In the case of `O=C(COc1ccc(/C=C2\SC(=O)NC2=O)cc1)Nc1ccc(C(=O)/C=C/c2cc3ccccc3nc2Cl)cc1`, the growth in assay [1] is 54.7%; in assay [2], 67.7%; in assay [3], 13.6%; in assay [4] it was 88.7%; in assay [5], -4.07% (active); in assay [6], -57.2% (active). Further, the growth in assay [7] was 59.5%.

As for `Cn1cc(-c2nn3cc(-c4cccnc4)nc3s2)c2ccccc21`, the growth was 27.7% in assay [1]; 22.2% in assay [2]; -39.1% (active) in assay [3]; 17.1% in assay [4]; 15.8% in assay [5]; 16.8% in assay [6]. The growth in assay [7] is 29.6%.

Regarding `COc1cc2cc(Oc3ccc(NC(=O)Nc4cc(C(F)(F)F)cc(C(F)(F)F)c4)cc3)c(C)nc2cc1OCCN(C)C`, the growth was 106% in assay [1]; 114% in assay [2]; 106% in assay [3]; 106% in assay [4]; 93% in assay [5]; 110% in assay [6]. Moreover, the growth in assay [8] was 103%; in assay [7], 104%.

Turning to `COc1cc2c3c(n(CCCNC4CCC4)c(=O)c2cc1OC)-c1cc2c(cc1C3=O)OCO2`, the growth is 53.5% in assay [1]; 76% in assay [2]; -65.7% (active) in assay [3]; -15.4% (active) in assay [4]; -71.5% (active) in assay [5]; -48.4% (active) in assay [6]. For the same compound, in assay [7], the growth is 38.7%.

`CN(C)c1ccc(/C=N/Nc2nc(N/N=C/c3ccc(N(C)C)cc3)nc(N3CCOCC3)n2)cc1`: the growth in assay [1] is 94.7%; in assay [2] it was 106%; in assay [3], 104%; in assay [4] it was 83.8%; in assay [5] it was 54.8%; in assay [6], 35.7%. Moreover, the growth in assay [7] was 104%.

As for `Cc1ccc(NC(=O)c2cc(/C=C/C(=O)NO)cc(C(F)(F)F)c2)cc1Nc1nccc(-c2cccnc2)n1`, the growth in assay [1] is -5.93% (active); in assay [2], -15.3% (active); in assay [3] it was -2.82% (active); in assay [4] it was -38.8% (active); in assay [5], -17.5% (active); in assay [6], -12.9% (active). For the same compound, the growth in assay [8] is -0.0369% (active); in assay [7] it was 16.4%.

Regarding `C=C1C(=O)O[C@@H]2/C=C(/C)C3=CC(=O)[C@@](C)(C[C@H](OC(=O)/C(C)=C\C)[C@@H]12)O3`, the growth in assay [1] was -17.4% (active); in assay [2], 27.9%; in assay [3] it was -59% (active); in assay [4], -28.7% (active); in assay [5], 13.2%; in assay [6] it was -53.3% (active). For the same compound, the growth in assay [7] is 28.2%.

With `C=C1C(=O)O[C@@H]2C[C@@H](C)[C@H](OC)CC(=O)[C@](C)(OC(C)=O)C[C@H](OC(=O)/C(C)=C\C)[C@@H]12`, the growth was 46.9% in assay [1]; 83.7% in assay [2]; 82.8% in assay [3]; 15.6% in assay [4]; 56.5% in assay [5]; 5.78% (active) in assay [6]. Also, the growth in assay [7] is 93.7%.

Take `C=C1C(=O)O[C@@H]2C[C@@H](C)/C=C\C(=O)[C@](C)(OC(C)=O)C[C@H](OC(=O)/C(C)=C\C)[C@@H]12`: the growth in assay [1] was -72.8% (active); in assay [2], -9.56% (active); in assay [3], -53.4% (active); in assay [4], -29.5% (active); in assay [5], 11.2%; in assay [6], -70.3% (active). The growth in assay [7] was 11.9%.

For the compound `O=C1/C(=C/c2ccc([N+](=O)[O-])cc2)SC(=Nc2ccccc2)N1Nc1ccccc1`, the growth in assay [1] was 56.2%; in assay [2], 95.6%; in assay [3], 71.1%; in assay [4] it was 43.2%; in assay [5], 44.1%; in assay [6] it was 26.9%. In addition, the growth in assay [7] is 77.5%.

As to `COc1cc2cc(Oc3ccc(NC(=O)Nc4cccc(C(F)(F)F)c4)cc3)c(C)nc2cc1OCCN(C)C`, the growth in assay [1] was 91.8%; in assay [2], 119%; in assay [3], 96.6%; in assay [4] it was 111%; in assay [5], 69.2%; in assay [6] it was 82.8%. Further, the growth in assay [7] is 98.2%.

Regarding `Cc1ccc(-c2cc3nc(C(Cl)Cl)nc(-c4ccccc4)n3n2)cc1`, the growth is 90.4% in assay [1]; 95.8% in assay [2]; 91.5% in assay [3]; 79.5% in assay [4]; 64.1% in assay [5]; 82.2% in assay [6]. Further, the results for the growth in assay [8] and in assay [7] were 65.3% and 65.8%, respectively.

Take `COc1cc(/C=N/n2cnc3oc(-c4ccccc4)cc3c2=N)cc(CN2CCN(C)CC2)c1O`: the growth in assay [1] is 99.4%; in assay [2], 120%; in assay [3] it was 98.6%; in assay [4] it was 101%; in assay [5], 89.3%; in assay [6], 80.6%. In addition, in assay [7], the growth is 87.2%.

For `COc1ccc(NC2=C(Cl)C(=O)C(C)=C(C)C2=O)cc1`, the growth in assay [1] is -2.17% (active); in assay [2], 110%; in assay [3], 106%; in assay [4] it was 94.3%; in assay [5], 75.9%; in assay [6], 63.4%. Moreover, the growth in assay [8] is 101%; in assay [7] it was 72.3%.

As to `CC[C@@](C)(NC(=O)C(C)(C)NC(=O)[C@@H](NC(=O)[C@@H]1CCCN1C(=O)C(C)(C)NC(=O)[C@H](CC(C)C)NC(=O)CNC(=O)C(C)(C)NC(=O)[C@@H](NC(=O)C(C)(C)NC(=O)[C@H](CCC(N)=O)NC(=O)[C@H](C)NC(=O)C(C)(C)NC(=O)[C@H](C)NC(=O)C(C)(C)NC(=O)[C@@H]1CCCN1C(=O)C(C)(C)NC(C)=O)C(C)C)C(C)C)C(=O)N[C@@H](CCC(N)=O)C(=O)N[C@@H](CCC(N)=O)C(=O)N[C@H](CO)Cc1ccccc1`, the growth in assay [1] is 0.666% [4.25 µM] (active); in assay [2], -50.2% [4.25 µM] (active); in assay [3], 4.98% [4.25 µM] (active); in assay [4] it was 54.9% [4.25 µM]; in assay [5], 9.62% [4.25 µM] (active); in assay [8], 29.3% [4.25 µM]. In addition, the growth in assay [7] was 29.5% [4.25 µM].

`CCNC(=O)Oc1ccc(/C(=C(/C)c2ccccc2)c2ccc(OCCN3CCCC3)cc2)cc1`: the growth in assay [1] was 51.8%; in assay [2], 70.4%; in assay [3], 81.6%; in assay [4] it was 80.3%; in assay [5], 26.9%; in assay [8], 93.4%. For the same compound, the growth in assay [7] is 81.8%.

Regarding `C=C(C)C(=O)O[C@H]1C[C@@]2(C)OC(=CC2=O)/C(CO)=C\[C@H]2OC(=O)C(=C)[C@H]12`, the growth in assay [1] is -5.88% (active); in assay [2] it was -7.7% (active); in assay [3], -71% (active); in assay [4], -61.3% (active); in assay [5] it was -7.53% (active); in assay [6], -53.7% (active). Further, the growth in assay [7] is -8.61% (active).

With `Cc1cc(Cl)cc(NS(=O)(=O)c2ccc(-c3cnc(C4CC4)o3)cc2)c1`, the growth in assay [1] was 36.1%; in assay [2] it was 48%; in assay [3] it was -23.8% (active); in assay [4] it was 28%; in assay [5] it was 24.9%; in assay [8], 19.8%. Moreover, the growth in assay [7] was 15.4%.

For the compound `O=C1[C@@H]2Cc3c([nH]c4ccccc34)[C@H](c3c(Cl)cccc3Cl)N2C(=O)CN1C1CCN(Cc2c(F)cccc2F)CC1`, the growth in assay [1] was 94.9%; in assay [2] it was 80.4%; in assay [3], 85.1%; in assay [4] it was 72.1%; in assay [5], 40.4%; in assay [8], 63.8%. Besides, the growth in assay [7] is 74.5%.

With `COc1ccc(C2CC(c3ccc(Nc4nc(NCCO)nc(Nc5ccc(Cl)cc5)n4)cc3)=Nc3c(N)nc(N)nc3N2)cc1` (stereo not drawn), the growth was 72.1% in assay [1]; 77.5% in assay [2]; 74.9% in assay [3]; 41.2% in assay [4]; -71.8% (active) in assay [5]; 93.5% in assay [8]. Moreover, in assay [7], the growth is 55.4%.

Values taken from PubChem BioAssay (NCI).
